VP16 counter: counter-screen for ROR gamma inhibitors: Gal4-VP16 reporter | Drosophila S2 Gal4-VP16 UAS-luciferase, luminescence, 20 h | Potency, µM (series often up to 53.6 µM), hits mostly inhibitors | hit rate 3.5% among 310,000 | AID 2546;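 further: Gal4-VP16 expression switched on by copper sulfate through the metallothionein promoter; nearly all actives have a fitted effect of over 50% in size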
RORg inh: ROR gamma (mouse) transcription inhibition | hit rate 5.4% among 310,000 | Drosophila S2 Gal4-RORgamma UAS-luciferase reporter, 20 h | P51450 | Potency, µM (highest dose often 53.6 µM), usual class: inhibitors; further: nearly all actives have a fitted effect of over 60% in size
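Stable Schneider cell line, Gal4 DNA-binding domain fused to ROR gamma, UAS-luciferase. Cmpd 1 hr RT → CuSO4 700 uM final → 20 hr RT → luciferase reagent 10 min → luminescence.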
ELG1 repair inh: blocks ELG1-dependent DNA repair in HEK293T cells | HEK293T ELG1-luciferase reporter, luminescence, 16 h; DNA damage induced by 5-fluorouridine | Potency, µM (highest dose often 46.1 µM), most hits filed as inhibitors | hit rate 2.3% among 330,000; further: nearly all actives have a fitted effect of over 55% in size
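Step one: seed 2,000 cells per well. Step two: pin-transfer compound or DMSO alongside 5-fluorouridine. Step three: incubate 16 hr, 37 °C, 5% CO2. Step four: add ONE-Glo, wait 30 min, read luminescence.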
12-LOX inh: inhibitors of human 12S-lipoxygenase ALOX12 | P18054 | purified 12hLO, xylenol orange hydroperoxide absorbance | Potency, µM (titrated, usually from 108 µM), actives largely listed as inhibitors | hit rate 1.1% among 580,000 | AID 1671190
Target sequence (P18054 whole entry, looked up): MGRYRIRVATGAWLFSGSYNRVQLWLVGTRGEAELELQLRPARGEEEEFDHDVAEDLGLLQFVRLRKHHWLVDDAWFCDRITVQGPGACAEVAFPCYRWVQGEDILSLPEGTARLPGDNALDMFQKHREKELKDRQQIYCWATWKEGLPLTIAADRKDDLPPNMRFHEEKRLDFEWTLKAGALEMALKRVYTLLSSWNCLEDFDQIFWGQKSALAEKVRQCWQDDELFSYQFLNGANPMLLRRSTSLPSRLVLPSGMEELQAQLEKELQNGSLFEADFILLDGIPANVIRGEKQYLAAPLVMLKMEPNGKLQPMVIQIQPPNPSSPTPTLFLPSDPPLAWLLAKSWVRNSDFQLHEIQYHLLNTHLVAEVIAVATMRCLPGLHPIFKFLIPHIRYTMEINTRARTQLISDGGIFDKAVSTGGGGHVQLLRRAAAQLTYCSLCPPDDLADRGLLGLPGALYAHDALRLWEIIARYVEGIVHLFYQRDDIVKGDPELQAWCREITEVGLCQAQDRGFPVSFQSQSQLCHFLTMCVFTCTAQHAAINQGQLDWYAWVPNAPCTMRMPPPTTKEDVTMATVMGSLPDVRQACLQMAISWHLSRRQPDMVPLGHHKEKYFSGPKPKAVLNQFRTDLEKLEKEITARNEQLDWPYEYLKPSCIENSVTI
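Purified human 12hLO at 150 nM in 25 mM Hepes, 0.01% Triton X-100, pH 7.0, preincubated 15 min at room temperature with compound. Reaction started with 40 uM arachidonic acid, 30 min at room temperature. Hydroperoxide measured by Fe-xylenol orange, 573/405 nm absorbance ratio.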
DT40 TDP1 CPT: DT40-hTDP1 cell growth loss with CPT | chicken DT40 Tdp1-/-;hTDP1 cells + 20 nM CPT, ATP luminescence, 48 h | Potency, µM (series often up to 46.2 µM), most hits filed as inhibitors | hit rate 12% among 420,000; further: nearly all actives have a fitted effect of over 55% in size
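Chicken DT40 Tdp1-/- cells stably complemented with human TDP1 were seeded at 400 cells/well in medium containing 20 nM camptothecin, exposed to pin-transferred compounds, and grown at 37 °C for at least 48 hr. Viability was read as ATP luminescence.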
TDP1 cell noCPT: qHTS for Inhibitors of human tyrosyl-DNA phosphodiesterase 1 (TDP1): qHTS in cells in absence of CPT | AID 686978, 2013 | DT40 Tdp1-/- hTDP1 cells, no CPT, ATP luminescence, 48 h | Potency, µM (doses to about 46.2 µM), usual class: inhibitors | hit rate 15% among 420,000; further: nearly all actives have a fitted effect of over 55% in size
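A cellular qHTS used chicken DT40 cells lacking endogenous Tdp1 but carrying stably transfected human TDP1. Compounds were applied without camptothecin, and cell growth kinetics were judged by ATP-dependent luminescence after ≥48 hr.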
Hits are given with their value; . = inactive; ? = inconclusive; / = no result shown; [ ] = remark or other dose. Most compounds without a hit are left out; they make up all but 15% or so of the library. The call rests on the fitted dose curve; in most records, active means well fitted curve in the direction sought with a large enough effect; inconclusive means small, poorly fitted or top-dose-only effect, or another doubt; inactive means no such curve, though single readings can be large; an effect the other way counts as inactive or inconclusive.

SMILES	VP16 counter	RORg inh	ELG1 repair inh	12-LOX inh	DT40 TDP1 CPT	TDP1 cell noCPT
CCC1=NN(C(=O)CCc2ccc3c(c2)OCO3)C(O)(C(F)(F)F)C1 (stereo not drawn)	.	11.2µM	.	?	.	.
CN(C)c1nc2c(c(=O)[nH]1)CCN(Cc1cc(F)cc(F)c1)CC2	/	/	/	.	/	/
O=C(c1cc(-c2ccc(Cl)cc2)on1)N(Cc1ccc(F)cc1)Cc1ccco1	/	/	/	.	?	20.6µM
CCCCNC(=S)NNC(=O)c1ccoc1C	.	8.9µM	.	.	.	.
CNC(=O)[C@@H]1CN(S(=O)(=O)c2ccc3c(c2)CCC3)C[C@H]1c1nc(C)no1	/	/	/	.	/	/
COc1ccc(-c2ccc(OC)c([C@H]3[C@H]4C=CC[C@@H](C)[C@@H]4C(=O)N3Cc3ccccc3)c2)cc1OC	.	.	.	?	?	16µM
C=CCOc1c(Cl)cc(C(=S)N2CCCC2)cc1OCC	?	12.6µM	.	.	5.8µM	7.31µM
CCn1cc(CN(C)C(=O)CSc2nc(-c3ccco3)cc(C(F)(F)F)n2)c(C)n1	/	/	/	.	?	23µM
CCOc1cccc(CNc2ccc(O)cc2)c1OCc1ccc(Cl)cc1Cl	?	16µM	?	.	15µM	21µM
CC[C@@H](C)[C@H](CNC)NC[C@@H](Cc1cccc2ccccc12)NCCc1cccc(C(F)(F)F)c1	?	13µM	?	?	23µM	?
O=C1C(CCCNC(=S)NCc2ccccc2)NC(=S)N1Cc1ccccc1 (stereo not drawn)	?	22µM	.	?	.	.
Cc1cc(Br)c2c(c1)[C@](O)(c1cn(C)c3ccccc13)C(=O)N2C	/	/	/	.	16.4µM	23.1µM
Cc1nonc1NC(=O)CSc1nc2ccccc2o1	?	8.9µM	.	.	.	.
CCOc1ccccc1C(=O)Nc1cc2c(cc1N1CCCCC1)n(C)c(=O)n2C	/	/	/	.	15µM	18µM
Cc1c(C(=O)OC2CCCCCC2)[nH]c2c1C(=O)CC(c1ccccc1)C2 (stereo not drawn)	/	/	/	.	3.26µM	3.66µM
CC(C)C(=O)Nc1ccc2c(c1)CN(CCc1ccc(F)cc1)C(=O)C(C)O2 (stereo not drawn)	/	/	/	.	/	/
O=C(c1ccncc1)N1N=C(C2CC2)CC1(O)C(F)(F)F (stereo not drawn)	.	11µM	.	.	3.7µM	5.2µM
COc1ccc(NC(=S)NCCc2ccccc2)c(C)c1	4µM	6.3µM	.	?	.	.
COc1ccc(-c2noc(-c3ccc(NC4CCCCC4)c([N+](=O)[O-])c3)n2)cc1OC	/	/	/	.	20.6µM	?
CCOC(=O)c1c(C)n(C)c2ccc(O)c(CN(CC)CC)c12	.	.	?	.	?	?
Cc1ccc(CNC(=O)NCC(=O)N(C)Cc2ccccc2)cc1	/	/	/	.	/	/
COc1ccccc1C(=O)Nc1ccccc1N1CCN(C(=O)c2ccc(Cl)cc2)CC1	.	.	15µM	.	15µM	16µM
COCC(=O)N1CCN(S(=O)(=O)c2ccccc2)C[C@@H]1C(=O)N[C@@H](Cc1ccc(OC)cc1)C(=O)OC	/	/	/	.	/	/
Cc1ccc(/C=N\NC(=O)c2cccnc2)s1	/	/	/	.	/	/
COc1cccc(CNC(=O)CN2C(=O)NC3(CCOCC3)C2=O)c1OC	/	/	/	.	/	/
SMILES	VP16 counter	RORg inh	ELG1 repair inh	12-LOX inh	DT40 TDP1 CPT	TDP1 cell noCPT
O=C1/C(=C\c2cccnc2)CCc2ccccc21	?	?	?	.	13µM	18µM
COc1ccc(-c2cc(OC)c3c(C)oc(C)c3c(=O)c2)cc1OC	.	.	.	?	?	?
S=C(NCCCc1ccccc1)Nc1ccccc1	3.98µM	15.8µM	?	?	23.1µM	?
CCCS(=O)(=O)NCc1cccnc1Oc1ccc(F)c(F)c1	/	/	/	.	/	/
CCCC[n+]1c(-c2ccc(Cl)cc2Cl)csc1Nc1ccccc1	?	.	.	.	?	21µM
O=C(CSc1ccc2ccccc2c1)N(C1CCCC1)C1CCS(=O)(=O)C1 (stereo not drawn)	/	/	/	.	/	/
COc1ccc(NC(=O)CCNC(=O)c2ccc([N+](=O)[O-])cc2)cc1S(=O)(=O)N1CCOCC1	/	/	?	?	.	.
Cc1[nH]nc(N=CC2=C(O)CC(C)(C)CC2=O)c1-c1ccc(Cl)cc1	?	?	.	.	12µM	12µM
O=C(CN1CCCC1)Nc1ccc(Cl)cc1C(F)(F)F	.	.	.	.	23µM	?
COc1cc(Cl)cc(/C=C/c2ccc3cccc(O)c3n2)c1OC	.	5µM	.	.	?	23µM
Cc1noc(C2CC3(CCN(C(=O)c4nccn4C)CC3)CN2C)n1 (stereo not drawn)	/	/	/	.	/	/
OC(C#CCN1CCCCC1)(c1ccccc1)c1ccccc1	.	.	.	.	?	?
Nn1cnc2c([nH]c3ccccc32)c1=O	.	.	.	.	.	.
CC1(C)CC2CC(C)(CN2c2ncnc3ccccc23)C1 (stereo not drawn)	/	.[0.365 µM]	?	.	8.2µM	9.2µM
CCO/C(C)=N/n1c2nc3ccccc3nc2c2c(=O)n(Cc3ccccc3Cl)c(C)nc21	.	.	.	.	?	25.9µM
CCOC(=O)C1(CCc2ccccc2)CCN(Cc2cc(OC)c(OC)cc2OC)CC1	.	?	?	.	21µM	21µM
O=C(NCCC1=CCCCC1)c1cn(CCCc2ccccc2)nn1	/	/	/	.	/	/
O=C(CCc1ncc(-c2c(F)cccc2F)o1)Nc1ccccn1	/	/	/	.	/	/
CC(C)Cc1cc(CNC(=O)Nc2nnc(C(C)(C)C)s2)on1	/	/	/	.	/	/
O=C(COc1coc(CN2CCN(c3ccc(F)cc3)CC2)cc1=O)NC1CCCCC1	/	/	/	.	?	7.3µM
CN1CC(=O)N(C2CCC2)Cc2c1ncnc2N1CCCC1	/	/	/	.	/	/
CC1CCc2c(sc(NC(=O)CN3CCNC(=O)C3)c2C#N)C1 (stereo not drawn)	/	/	/	.	/	/
CCOC(=O)C1=CCN(S(=O)(=O)c2ccc(C)cc2)C1c1ccccc1F (stereo not drawn)	/	/	/	.	?	?
N#Cc1ccc(CN2CCN(CC(=O)NCCc3ccc(Cl)cc3Cl)CC2)cc1	.	.	.	?	21µM	21µM
Cc1c(C)c2cc3c(c(C)c2oc1=O)OCN(CCc1ccccc1)C3	/	/	/	.	13µM	?
SMILES	VP16 counter	RORg inh	ELG1 repair inh	12-LOX inh	DT40 TDP1 CPT	TDP1 cell noCPT
CCOC(=O)c1cc2sccc2n1CC(=O)N1CCc2ccccc21	.	.	.	.	4.6µM	12µM
Cc1cc(C)cc(C(=O)NCc2nc(-c3cccc(NC(=O)c4ccccn4)c3)oc2C)c1	/	/	/	.	.[9.04 µM]	.
Cc1cc(C)c(N=Cc2c(O)n(-c3nccs3)c(=O)c3ccccc23)c(C)c1	.	.	?	.	?	16.4µM
CCc1ccc(-c2nc(CSCC(=O)NCc3ccccc3OC)c(C)o2)cc1	/	/	/	.	21µM	16µM
Cc1cccc(-c2cnc(C(O)c3ccc(Cl)cc3C)[nH]2)c1 (stereo not drawn)	/	/	/	.	?	18µM
Cc1csc(NC(=O)c2cc3c(s2)CCCCC3)n1	3.98µM	2.82µM	?	.	?	14.6µM
COCCN1CCNc2nc(COc3cccc(C(F)(F)F)c3)n(Cc3ccccc3)c2C1=O	/	/	/	.	/	/
